# From PubChem
# Hits are enriched below; roughly 11% of the tested compounds scored in any of these assays.
# HP1b chromo inh – inhibitors of HP1-beta chromodomain binding to methylated histone tails | Potency, µM (top dose mostly 114 µM), without a hit: top-dose activity change, negative = inhibition, usual class: inhibitors | AID 540317 | AlphaScreen HP1-beta / biotin-H3K9me3 peptide binding | 390,000 compounds, 0.56% hits; also: nearly all actives have a fitted effect of over 70% in size
#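 HP1-beta protein (50 nM final) preincubated 30 min at room temperature with biotinylated H3(1-18)K9me3 peptide (50 nM) in PBS pH 7.4, 0.01% Tween-20, then compound added for 30 min. AlphaScreen streptavidin donor/nickel chelate acceptor beads (10 ug/mL final), 30 min dark, luminescence read.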
# BAZ2B inh – blocks human BAZ2B; 360,000 compounds, 4.4% hits; Potency, µM (series often up to 114 µM), for the others: at the highest dose activity change, negative = inhibition, usual class: inhibitors; AlphaScreen BAZ2B-H3K14Ac peptide displacement; Q9UIF8; also: % is scaled to controls: 0 for no effect and ±100 for the full control effect; nearly all actives have a fitted effect of over 60% in size
#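 Inhibition is scored as reduced AlphaScreen emission. The BAZ2B/b-H3(5-23)K14Ac complex (50 nM each) in PBS pH 7.4, 0.01% Tween-20 meets compound (up to 110 uM) for 30 min at RT before bead addition.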
# G9a block – blocks human histone lysine methyltransferase G9a. Q96KQ7. G9a H3K9 monomethylation, AlphaScreen, 2 h. Potency, µM (series often up to 102 µM), without a hit: top-dose activity, negative = inhibition, usual class: inhibitors. 350,000 compounds, 8.8% hits. AID 504332; also: % is scaled to controls: 0 for no effect and ±100 for the full control effect; nearly all actives have a fitted effect of over 75% in size
#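 Step 1: enzyme (final 20 nM) with compound, 15 min RT. Step 2: substrate peptide 500 nM and SAM 20 uM, 2 h RT. Step 3: anti-H3K9me1 antibody and AlphaScreen beads, 10 min, then plate read.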
# PLK1 PBD block – blocks phosphopeptide binding to human PLK1 polo-box domain. Potency, µM, without a hit: max response, negative = inhibition, most hits filed as inhibitors. Plk1 PBD binding of FITC phosphopeptide, fluorescence polarization. 360,000 compounds, 2.8% hits. AID 720504. P53350; also: series mostly up to about 57 µM; % is scaled to controls: 0 for no effect and ±100 for the full control effect; nearly all actives have a fitted effect of over 65% in size
# VDR inhibitor – vitamin D3 receptor (human) inhibition. P11473. VDR-SRC2-3 peptide fluorescence polarization, 2 h. Potency, µM, for the others: max response, negative = inhibition, actives largely listed as inhibitors. 400,000 compounds, 0.93% hits; also: % is scaled to controls: 0 for no effect and ±100 for the full control effect
# Target sequence (P11473 whole entry, looked up): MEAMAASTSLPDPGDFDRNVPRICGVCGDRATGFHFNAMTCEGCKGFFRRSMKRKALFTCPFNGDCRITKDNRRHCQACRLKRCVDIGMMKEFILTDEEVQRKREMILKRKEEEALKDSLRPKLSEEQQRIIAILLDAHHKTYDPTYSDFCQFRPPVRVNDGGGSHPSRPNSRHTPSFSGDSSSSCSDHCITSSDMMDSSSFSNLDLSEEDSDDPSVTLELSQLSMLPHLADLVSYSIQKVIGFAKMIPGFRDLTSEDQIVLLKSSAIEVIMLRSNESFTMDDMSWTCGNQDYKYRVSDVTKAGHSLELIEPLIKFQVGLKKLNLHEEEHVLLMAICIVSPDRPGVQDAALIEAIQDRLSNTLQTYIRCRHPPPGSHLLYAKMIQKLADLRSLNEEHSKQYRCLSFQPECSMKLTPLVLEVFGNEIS
#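 The screen uses fluorescence polarization to detect compounds that interfere with recruitment of the SRC2-3 coactivator peptide to VDR; plates are read after 2 h at room temperature.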
# JMJD2A Tudor – blocks the human JMJD2A Tudor domain. O75164. AlphaScreen JMJD2A-Tudor / H3K4me3 peptide binding. Potency, µM (highest dose often 114 µM), for inactives: at the top dose activity change, negative = inhibition, usual class: inhibitors. 390,000 compounds, 4.4% hits; also: % is scaled to controls: 0 for no effect and ±100 for the full control effect; nearly all actives have a fitted effect of over 50% in size
# The depositor's hits bear a star; ? = inconclusive; nt = not tested or not shown; [ ] = remark or other dose. Calls follow the shape of the dose curve; as a rule, active = well fitted curve in the direction sought with a large enough effect; inconclusive = small, poorly fitted or top-dose-only effect, or another doubt; inactive = no such curve, though single readings can be large; an effect the other way counts as inactive or inconclusive. Potency is read from the fitted curve at half-maximal effect.
SMILES,HP1b chromo inh,BAZ2B inh,G9a block,PLK1 PBD block,VDR inhibitor,JMJD2A Tudor
Cc1ccc(NC(=O)CS(=O)CC(=O)N(c2ccc(C)cc2)C(C)C(=O)NC2CCCCC2)cc1 (stereo not drawn),41.1%,16.0%,17.8µM*,-6.4%,20.4%,-3.2%
CCn1c(SCC(=O)N/N=C(\C)c2ccncc2)nnc1-c1ccc(C)cc1,28.4%,-1.1%,50.1µM*,-14.5%,13.7%,-16.9%
COc1ccccc1C1(O)CCN(CCCn2c3ccccc3c3ccccc32)CC1,nt,nt,nt,nt,-1.5%,nt
O=C(O)COc1ccccc1C1C2C(=O)N(c3ccc(F)cc3)C(=O)C2ON1c1ccccc1 (stereo not drawn),-5.6%,-27.6%,1.0%[12.7 µM],26.7µM*,2.4%,-15.8%[11.4 µM]
CCOc1ccc(OCCC(=O)OCC(=O)N2CCN(c3ccc(OC)cc3)CC2)cc1,14.6%,3.1%,-44.5%,2.8%,3.1%,5.1%
CCc1cc2c(SCC#N)ncnc2s1,0.5%,6.7%,nt,26.7µM*,5.4%,?
CC(=O)O[C@H]1C[C@@]2(C)[C@H](C[C@@H](O)[C@H]3[C@@]4(C)CC[C@@H](O)[C@@H](C)[C@H]4CC[C@@]32C)C1=C(CCC=C(C)C)C(=O)O,nt,nt,4.4%[12.7 µM],nt,-1.2%,nt
CCOC(=O)CNC(=O)C(=O)c1c(O)[nH]c2ccccc12,5.7%,-4.1%,-6.4%[12.7 µM],-5.9%,8.9%,50.1µM*
CC(C)CN1CC(COCc2ccccc2)Oc2ccccc2S1(=O)=O (stereo not drawn),94.7%,nt,nt,-5.2%,-26.6%,22.6%
O=C1CC(c2ccco2)CC(O)=C1C=Nc1ccccc1-c1ccccc1 (stereo not drawn),34.8%,-11.3%,9.8%[59 µM],-4.0%,12.4%,-15.1%
COCCCN(C(=S)Nc1cc(C)cc(C)c1)C(C)c1ccncc1 (stereo not drawn),19.2%,-3.2%,5.8%[59 µM],-22.2%,-12.3%,-17.6%
N#CC1(C#N)CC(C=O)=C(N)C1(C#N)CC(=O)c1ccc(F)cc1 (stereo not drawn),-17.7%,-33.5%,31.6µM*,?,-9.2%,-9.4%[57.1 µM]
CN(C)c1cccc(N=C2C=C(N3CCOCC3)CC(C)(C)C2)c1,-11.4%,-2.9%,3.16µM*,-26.0%,1.5%,50.1µM*
CC(C)=CCc1c(O)cc(O)c2c(=O)c3c(CC=C(C)C)c(O)ccc3oc12,-22.9%,nt,nt,-13.8%,-6.4%,56.2µM*
CCOc1ccc(-c2cn3c(n2)sc2cc(C(=O)NCCCN4CCCCCC4)ccc23)cc1,58.0%,16.1%,7.3%[59 µM],nt,-1.3%,-6.6%
O/N=C/c1ccc(-c2ccccc2OC(F)(F)F)o1,2.3%,-38.9%,?,2.2%,-11.4%,-16.6%
CN1CCN(CC(O)COc2ccc(Cl)cc2)CC1 (stereo not drawn),4.9%,-6.9%,56.2µM*,-3.9%,-0.5%,-13.4%
CCOc1ccc(S(=O)(=O)N2CCOCC2)cc1NC(=O)C1CSC2(C)CCC(=O)N12 (stereo not drawn),15.4%,-17.4%,44.7µM*,1.1%,-5.8%,-2.1%
CC(C)c1ccc(CN2CCSCC2)cc1,?,?,nt,1.1%,-12.7%,2.82µM*
CSc1ccc(CN2CCC(n3nccc3NC(=O)CCCc3ccccc3)CC2)cc1,27.7%,-26.0%,3.3%,-9.2%,-12.9%,-23.7%
Cc1ccc(NCc2ccccc2F)cc1,20.8%,-35.5%,?,4.4%,-9.7%,0.0%
COc1ccc(S(=O)(=O)Nc2ccc3c(c2)OCO3)cc1OC,6.9%,-5.3%,50.1µM*,-2.2%,3.2%,-22.5%
CN1C(=O)/C(=C2/C=CC=CN2C)OC1=S,?,-10.8%,31.6µM*,?,11.3%,-17.1%[57.1 µM]
CC(=O)N1CCc2cc(S(=O)(=O)Nc3cccc(C(F)(F)F)c3)ccc21,8.9%,3.4%,6.3%,-8.1%,22.2%,89.1µM*
CCN(CC)c1ccc(NC(=S)NC(=O)Cc2ccccc2)cc1,?,11.2µM*,7.94µM*,?,-17.4%,25.1µM*
CC(=O)Nc1ccccc1OC1=N[S+](=O)([O-])c2ccccc21,nt,nt,nt,nt,nt,-9.9%
